Compound activity deposited in PubChem BioAssay by several laboratories.
Mot1-301 SUMO – blocks SUMOylation pathway, rescuing yeast Mot1-301 growth. 320,000 compounds, 1% hits. growth rescue, % at 18.8 µM. AID 2716. S. cerevisiae Mot1-301 growth rescue, ATP luminescence, 38.5C; percent above DMSO median, 100 means doubled;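 active = every valid replicate shows activation above 250% relative to neutral control wells; inactive = the rest, any valid replicate at or below 250%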
VLA-4 inh – inhibition in a human VLA-4 binding assay; 330,000 compounds, 0.2% hits; P13612; inhibition, % (about 7 µM as worked out from the volumes in the protocol); VLA-4 expressing cells, ligand binding flow cytometry; in the data active = inhibition above about 50%
Target sequence (P13612 whole entry, looked up): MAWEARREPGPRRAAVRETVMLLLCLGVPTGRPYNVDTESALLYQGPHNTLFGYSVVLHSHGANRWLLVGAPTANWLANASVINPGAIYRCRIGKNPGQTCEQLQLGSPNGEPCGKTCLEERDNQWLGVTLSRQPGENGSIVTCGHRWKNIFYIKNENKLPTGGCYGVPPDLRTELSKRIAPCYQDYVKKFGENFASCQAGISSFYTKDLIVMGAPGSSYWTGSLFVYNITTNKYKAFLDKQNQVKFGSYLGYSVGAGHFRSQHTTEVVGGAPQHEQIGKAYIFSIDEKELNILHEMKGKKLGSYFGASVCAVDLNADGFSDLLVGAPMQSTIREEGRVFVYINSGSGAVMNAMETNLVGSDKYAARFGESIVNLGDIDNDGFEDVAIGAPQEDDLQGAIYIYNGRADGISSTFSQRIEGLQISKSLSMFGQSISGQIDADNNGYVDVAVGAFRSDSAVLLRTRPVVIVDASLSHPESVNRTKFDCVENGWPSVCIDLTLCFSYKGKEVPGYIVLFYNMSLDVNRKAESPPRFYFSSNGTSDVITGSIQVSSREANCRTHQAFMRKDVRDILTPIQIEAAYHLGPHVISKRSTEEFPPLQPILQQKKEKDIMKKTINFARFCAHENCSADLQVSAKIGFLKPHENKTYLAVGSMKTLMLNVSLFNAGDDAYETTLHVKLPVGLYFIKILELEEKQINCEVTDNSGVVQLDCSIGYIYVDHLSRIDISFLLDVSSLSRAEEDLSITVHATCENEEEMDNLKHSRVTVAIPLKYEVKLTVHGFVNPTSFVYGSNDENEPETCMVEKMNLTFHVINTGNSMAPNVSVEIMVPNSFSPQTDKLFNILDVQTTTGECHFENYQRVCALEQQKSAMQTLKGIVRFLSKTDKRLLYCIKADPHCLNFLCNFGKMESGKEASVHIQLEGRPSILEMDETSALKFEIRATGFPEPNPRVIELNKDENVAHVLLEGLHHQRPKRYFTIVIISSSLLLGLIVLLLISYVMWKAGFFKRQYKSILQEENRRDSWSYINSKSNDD
AHR activator – human AHR activation; AHR-responsive luciferase reporter cells, luminescence; activation, % at 5 µM; 320,000 compounds, 2.5% hits; in the data active = activation above about 47%
Bfl-1 A1 inh – inhibitors of the anti-apoptotic protein A1, read as caspase activation; MEF A1-2A-BIM cells, Caspase-Glo 3/7 luminescence, 3 h; percent of clofoctol response, vehicle zero; caspase activation, % (no concentration beside the values); 330,000 compounds, 0.066% hits;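 active = over half of replicate activation scores above 10%, or exactly half above 10 with the replicate mean above 10; inconclusive = replicate mean below 10 yet half the replicates above 10; inactive = over half of replicates below 10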
Efflux pump mplx – antifungal efflux pump inhibition, Nile Red retention; S. cerevisiae Candida pump triplex; inhibition, % at 10 µM; 330,000 compounds, 0.44% hits; AID 485275;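 active = plate passing quality check with inhibition over a set limit, or well fluorescence over plate mean plus 4 SD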;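 also: Nile Red retained in pooled yeast measured as flow cytometry median fluorescence; higher means more Nile Red kept so more efflux inhibition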
ALR H2O2 inh – inhibitors of human sulfhydryl oxidase ALR; purified ALR, DTT oxidation, H2O2 HRP-luminol luminescence; inhibition, % (test concentration not listed); 290,000 compounds, 3.8% hits; AID 485317;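 active = mean replicate inhibition above about 79%, with every replicate also reaching it, limit read from the data; inconclusive = only one of the two criteria met; inactive = mean below limit and not every replicate reaching it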
Large screens that a line does not name were inactive. An excerpt weighted towards active compounds, which were near 7.2% of everything screened.

C=CCNC(=O)NC(=O)COC(=O)/C=C/c1cccc([N+](=O)[O-])c1	none
CCOC(=O)C/C(=N\Nc1ncnc2ccccc12)c1ccccc1	AHR activator 69.3 (no result: ALR H2O2 inh)
COc1cccc(-c2n[nH]c(=S)n2Cc2ccco2)c1	none
COc1cc(/C=c2\s/c(=C\C(=O)C(C)(C)C)[nH]c2=O)cc(OC)c1OC	none
COc1ccc(/C=N/NC(=S)N[C@H]2CC3CCC2C3)cc1 (some centres undefined)	none
O=C(Nc1ccc(-c2csc(Nc3ccc(Cl)cc3)n2)cc1)c1ccccc1	none
O=C(c1ccccn1)N1CCCC(N2CCN(c3ccc(F)cc3)CC2)C1 (centres undefined)	ALR H2O2 inh 97
Cc1[nH]nc2c1C(c1ccsc1)C1=C(CC(C)(C)CC1=O)N2 (centres undefined)	none
CC(=O)Nc1nc2cc([N+](=O)[O-])ccc2s1	none
CCCN1CCCc2cc(CN)ccc21	ALR H2O2 inh 100
CC(C)CCN1C(=O)c2ccc(C(=O)Nc3ccccc3C(=O)O)cc2C1=O	ALR H2O2 inh 97.6 (no result: AHR activator)
Cc1noc(C)c1S(=O)(=O)N(CC(=O)NCc1ccc2c(c1)OCO2)c1ccc(C(C)C)cc1	ALR H2O2 inh 95
Cc1cs/c(=N\N=C2CCCCC2)n1Cc1ccco1	ALR H2O2 inh 96
CCOc1ccc(OCC)c(S(=O)(=O)n2cnc(C)c2)c1	none
Cc1sc2c(c1C)CN(C(C)(C)C)CN2C(=O)c1ccccc1	none
CCC(C)(C)C1CCC(=NNc2nc3ccccc3[nH]2)CC1 (centres undefined)	AHR activator 49.6
Cc1cccc(-c2nc(CS(=O)CC(=O)N3CCN(C)CC3)c(C)o2)c1 (centres undefined)	ALR H2O2 inh 99 (no result: Bfl-1 A1 inh)
COC(=O)c1ccsc1NS(=O)(=O)c1ccccc1	ALR H2O2 inh 80.5
COC(=O)c1cc(NS(=O)(=O)c2cccc(Cl)c2)ccc1N1CCOCC1	none
O=c1oc(-c2cccs2)nc2ccccc12	none
CCOc1ccc(NCc2cccn2-c2nnc(N3CCC(C(=O)NCCCN4CCCCC4)CC3)s2)cc1	ALR H2O2 inh 99
O=C(Nc1ccc(Oc2nnc(-c3ccccc3)c3ccccc23)cc1)c1ccccc1	none
COc1ccc(N(CC(=O)NCc2ccccn2)S(=O)(=O)c2ccccc2[N+](=O)[O-])c(OC)c1	none
O=C(N/N=C/c1ccc(O)c(O)c1)C1CC1	ALR H2O2 inh 99
COc1cccc(C(=O)N/N=c2\sc3ccccc3n2C)c1	AHR activator 73
COc1ccc(C(=O)N[C@H](C(=O)OCc2cc(=O)oc3cc(C)ccc23)C(C)C)cc1	none
CC1(C)CC2CC(C)(CN2Cc2c(O)ccc3ccccc23)C1 (centres undefined)	ALR H2O2 inh 95
COc1ccc(C(=O)NCC2OCCc3ccccc32)c(O)c1 (centres undefined)	none
COc1ccc(N2CCN(CCNC(=O)CCS(=O)(=O)c3cccc4nsnc34)CC2)cc1	ALR H2O2 inh 94
Cn1c(=N)n(CC(=O)c2ccc(Br)s2)c2ccccc21	AHR activator 71.2 (no result: ALR H2O2 inh)
CCOc1ccc(NC(=S)Nc2cc(-c3ccccc3)[nH]n2)cc1	AHR activator 78
O=C(NCC1COCCO1)c1ccc2nc(Cc3cccc(Cl)c3)oc2c1 (centres undefined)	none
CC(C)CCNC(=O)c1ccc(Cn2c(=S)[nH]c3ccccc3c2=O)cc1	none (no result: ALR H2O2 inh)
O=C(CCNC(=O)c1ccccc1)NNC(=O)c1ccc(F)cc1	none
CCN1C=C(Cc2ccc(F)cc2)C2=C(C1)C(c1ccc(F)cc1)C(C#N)=C(N)O2 (centres undefined)	ALR H2O2 inh 99
N#C/C(=C\Nc1ccc2c(c1)OCCO2)c1nc(-c2ccccc2)cs1	none
CCCc1cc(=O)n2nc(N3CCC(C(=O)Nc4cccc(C(C)=O)c4)CC3)sc2n1	none
Cc1snc2sc(C(=O)c3ccc(Br)cc3)c(N)c12	none
CC(=O)NC1=NN(C(C)=O)C(c2ccccn2)S1 (centres undefined)	none
CC1=C/C(=N\Nc2ccccc2[N+](=O)[O-])CC(C)(C)C1	ALR H2O2 inh 98.3
Cc1ccc(C(=O)N/C(N)=N/c2nc3ccccc3o2)cc1	none
O=C(c1cccc(F)c1)N1CCN(C(=O)c2nn3cccnc3c2Cl)CC1	none
O=C(NCC(=O)N1CCC2(CC1)NCCc1[nH]cnc12)c1ccc(F)cc1	none (no result: ALR H2O2 inh)
